About 1,200 (0.92%) of roughly 130,000 compounds were called active.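 The calls were made as follows: active = inhibition above the mean plus 3 SD, with well images judged a real hit on visual review (cut at about 60% in these data, passing the limit was not always enough); inconclusive = inhibition over the cutoff but images rejected on review; inactive = inhibition not above the cutoff.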 For the sample, actives were picked, then their nearest neighbours and some compounds at random.

This test can be described thus: insulin gene promoter suppression in islet cells – imaging, TRM-6 cells (human fetal islet line), eGFP reporter, cell count, primary screen (AID 1273;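 as to normalized cell count: cells exposed to compound for 48 h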). The conditions noted are these: at 2 µM; inhibition: stronger effect = higher value; normalized cell count: measured here: cell count, toxicity.
What is called inhibition is the relative decrease from the control value, in per cent. `C=CCN(CC=C)C(=O)Nc1ccc(OCC)cc1`: the inhibition is 36.8% (inactive) and the normalized cell count turned out to be 88.5%.

Regarding `Cc1ccc(-c2nn(CCC#N)cc2C(=O)O)cc1C`, the inhibition was -30% (inactive) and the normalized cell count worked out at 85.1%.

For `Cc1ccsc1C(=O)C1CCCN(Cc2ccc(O)cc2)C1` (stereo not given), the inhibition is 11.1% (inactive) and the normalized cell count came out at 139%.

Turning to `CC(c1ccccc1)(c1ccccc1)c1ccncc1`, the inhibition is 27.3% (inactive) and the normalized cell count was 109%.

For the molecule `CN(C)P(=S)(Nc1ccccc1)C(Cl)(Cl)Cl` (stereo not given), the inhibition was 26.7% (inactive) and the normalized cell count is 29.6%.

Turning to `O=C(OCCN1CCOCC1)C1(c2ccccc2)CCCC1`, the inhibition is -36.4% (inactive) and the normalized cell count turned out to be 95.2%.

With `COP(=O)(OC)C(NC(=O)c1ccc(C)cc1)C(Cl)(Cl)Cl` (stereo not given), the inhibition was 78.6% (active) and the normalized cell count was found to be 102%.

For the molecule `CCOP(=O)(OCC)C(NC(=O)c1ccc(C)cc1)C(Cl)(Cl)Cl` (stereo not given), the inhibition was -37.5% (inactive) and the normalized cell count turned out to be 107%.

Regarding `CCN(CC)C(=O)c1ccc(NC(=O)c2cc(-n3cnnc3)ccc2Cl)cc1`, the inhibition is 86.7% (active) and the normalized cell count was found to be 44.7%.

For `CC(=O)c1ccc(OC(NC(=O)Cc2ccccc2)C(Cl)(Cl)Cl)cc1` (stereo not given), the inhibition is -6.45% (inactive) and the normalized cell count is 137%.

The values are drawn from PubChem BioAssay AID1273 (Columbia University Molecular Screening Center, 2008).
